Measurements taken from PubChem BioAssay AID1445 (SRMLSC, 2008).
Out of some 220,000 compounds screened, about 910 (0.41%) were called active.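 The calls were made as follows: active = primary inhibition above the hit cutoff, then over 50% inhibition at one or more dose response concentrations (cut at about 23% in these data, passing the limit was not always enough); inconclusive = conflicting primary data, or primary hits not chosen for dose response; inactive = low primary inhibition, or under 50% at every dose.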 Shown is part of a subset that was picked to be rich in actives. Entries with a potency or affinity are not part of this list.

Molecular target: Aminopeptidase N (Plasmodium falciparum (isolate 3D7)) (UniProt O96935)
Sequence (O96935 whole entry, looked up): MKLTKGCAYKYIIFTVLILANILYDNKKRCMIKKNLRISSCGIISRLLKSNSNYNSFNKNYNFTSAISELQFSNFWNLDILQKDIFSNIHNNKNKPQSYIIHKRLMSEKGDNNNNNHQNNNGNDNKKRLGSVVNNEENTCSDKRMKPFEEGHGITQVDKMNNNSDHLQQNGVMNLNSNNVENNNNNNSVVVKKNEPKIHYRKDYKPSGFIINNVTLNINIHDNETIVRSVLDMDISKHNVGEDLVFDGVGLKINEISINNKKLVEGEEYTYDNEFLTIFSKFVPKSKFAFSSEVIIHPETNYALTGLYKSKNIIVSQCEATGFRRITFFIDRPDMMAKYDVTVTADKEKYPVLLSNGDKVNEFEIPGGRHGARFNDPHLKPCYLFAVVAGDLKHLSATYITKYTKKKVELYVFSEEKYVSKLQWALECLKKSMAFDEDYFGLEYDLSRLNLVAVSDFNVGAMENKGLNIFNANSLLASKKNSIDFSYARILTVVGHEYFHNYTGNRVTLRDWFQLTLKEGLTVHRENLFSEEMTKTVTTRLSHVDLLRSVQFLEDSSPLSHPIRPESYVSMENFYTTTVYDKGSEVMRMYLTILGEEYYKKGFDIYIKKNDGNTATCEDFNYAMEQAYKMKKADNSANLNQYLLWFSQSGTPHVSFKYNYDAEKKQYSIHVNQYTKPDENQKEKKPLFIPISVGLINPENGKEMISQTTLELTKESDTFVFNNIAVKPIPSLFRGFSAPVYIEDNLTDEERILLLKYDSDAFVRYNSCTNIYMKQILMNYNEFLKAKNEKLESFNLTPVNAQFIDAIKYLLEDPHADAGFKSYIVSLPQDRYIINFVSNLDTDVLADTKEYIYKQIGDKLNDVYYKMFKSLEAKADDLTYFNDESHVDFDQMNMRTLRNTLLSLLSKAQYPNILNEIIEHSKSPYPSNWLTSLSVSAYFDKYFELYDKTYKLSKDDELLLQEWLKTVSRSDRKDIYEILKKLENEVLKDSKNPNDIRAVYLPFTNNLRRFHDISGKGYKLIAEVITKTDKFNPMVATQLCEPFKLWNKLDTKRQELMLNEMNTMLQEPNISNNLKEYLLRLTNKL
Test: P. falciparum M1AAP inhibitors, biochemical, fluorogenic H-Leu-NHMec substrate, 1536-well (AID 1445);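 also: plate controls were DMSO full reaction for no effect and no enzyme background for full effect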
Conditions: recombinant M1AAP, H-Leu-NHMec fluorogenic kinetic assay; at 30 µM, active compounds read high unless noted

inhibition, active:
COc1cc(C2c3c(-c4cc(C)cc(C)c4O)n[nH]c3C(=O)N2CCCO)cc(OC)c1OC (configuration not stated) 28.3%, CCCC1=[N+](CC)CCn2c(C)ccc21 47.2%

inhibition, inactive:
COc1ccc(S(=O)(=O)N2CCOCC2)cc1NC(=O)CO/N=C/c1ccccc1OC(F)F 8.16%, Cn1c(=O)c(C(=O)COC(=O)c2cc(-c3ccccc3)nc3ccccc23)c(N)n(Cc2ccccc2)c1=O 3.89%, O=C(CCC1CC(=O)Nc2ccccc21)NCc1ccc(F)cc1 (configuration not stated) 5.98%, CSc1ccccc1C(=O)C1CCCN(C(=O)c2ccc(N3CCOCC3)cc2)C1 (configuration not stated) 0.54%, COc1ccc(N(C)C(=S)Nc2ccc3nc(C)c(C)nc3c2)cc1 0.41%, O=C1NC(=O)/C(=C\c2ccccc2OCc2ccccc2)S1 12.7%, O=C(O)c1ccccc1Nc1ccc(OC(F)F)cc1 2.47%, O=C1NC(=S)N/C1=C\c1ccccc1OCc1ccc(C(=O)O)cc1 14.7%, CSc1nc2c(c(=O)n1C)SC(C)C2 (configuration not stated) 1.34%, Nc1c(C(=O)N2CCCCC2)sc(=S)n1-c1ccccc1 0.35%, CCOC(=O)c1[nH]c2ccc(Br)cc2c1NC(=O)CCN1CCOCC1 4.62%, CCCc1cc(=O)oc2cc(OCC(=O)N(C)C)c(Cl)cc12 -0.86%, COCC(=O)N(Cc1cc2cc(OC)ccc2[nH]c1=O)c1ccccc1 7%, Cn1c(C(=O)N2CCCC(C(=O)NCc3ccc4c(c3)OCO4)C2)cc2sccc21 (configuration not stated) 5.35%, CCN(CC)S(=O)(=O)c1cccc(C(=O)Nc2cccnc2)c1 -0.19%, O=C1OCC=C1NNC(=O)c1cccnc1 4.75%, CCOC(=O)C1=C(O)/C(=C/c2cc(OC)c(OC)c(OC)c2)SC1=Nc1ccc(OC)cc1 0.13%, C/C(=N\NC(=O)c1ccc(-c2ccccc2)cc1)C1C(=O)c2ccccc2C1=O -1.49%, COc1cc(C)c(S(=O)(=O)NC2CC(C)(C)NC(C)(C)C2)cc1C -4.25%, C=CCN1C(=O)/C(=c2\sc3nc(=O)c(Cc4ccc(OC)c(OC)c4)nn3c2=O)c2ccccc21 11.6%, O=c1c(-c2nc3ccccc3s2)cccn1Cc1ccc(Cl)cc1 2.06%, CCOC(=O)N1CCC(NC(=O)C2=CCN(S(=O)(=O)c3ccc(F)cc3)CC2)CC1 -3%, O=C(N/N=C/c1ccco1)c1ccn[nH]1 7.66%, CCC(=O)NCc1cc(-c2nn(C)c(=O)c3ccccc23)ccc1C 3.73%, Cc1cccc(NC(=S)NC(NC(=O)c2ccco2)C(Cl)(Cl)Cl)c1 (configuration not stated) 18.2%, CC(C)C(=O)Nc1cccc(-c2nc3ccccc3o2)c1 1.29%, Cc1ccc(NC2=C(Cl)C(=O)OC2OC(=O)c2ccco2)cc1C (configuration not stated) 5.26%, O=c1c2ccccc2nc(COc2ccccc2)n1/N=C/c1ccc(O)c(O)c1 14.6%, COc1ccc(/C=C/C(=O)NCCSCc2ccco2)cc1 8.04%, CC1=CC(C)(C)NC(=S)N1c1ccccc1C 0.18%, COc1cc(C(=S)N2CCOCC2)cc(OC)c1OC(=O)Cc1ccc(F)cc1 7.01%, CC(=O)Nc1scc(C)c1-c1nc2ccccc2s1 2.48%, CCN1C(=O)C2(C(C(=O)c3cc4ccccc4o3)=C(O)C(=O)N2CCCN2CCOCC2)c2ccccc21 (configuration not stated) 2.91%, CCCCc1ccc(NC(=O)COc2ccc(C(=O)Nc3ccccc3C)cc2)cc1 -2.91%, O=C(Cc1cccs1)Nn1c(Cc2cccs2)nc2ccccc2c1=O 10.8%, O=C(O)c1ccccc1N/N=C/c1cc(Br)cc(Br)c1O 17.7%, CC1(C)NC(=O)N(CC(O)COc2cccc(F)c2)C1=O (configuration not stated) 7.39%, O=C1Nc2ccccc2S/C1=C/Nc1cccc(Cl)c1 -0.46%, COc1ccc(CCNC(=O)COC(=O)c2ccc(N3CCCC3=O)cc2)cc1 -2.72%, O=C1/C(=C/Nc2cccc([N+](=O)[O-])c2)CCc2ccccc21 9.22%, CCCCc1ccc(NC(=O)C(C)CC)cc1 (configuration not stated) 1.58%, Cc1cc(/C=C2/C(=N)N3C(=NC2=O)SN=C3S(C)(=O)=O)c(C)n1-c1ccc(F)cc1 14.2%, CC1(C)CC(=O)c2c(oc3ccc(NS(=O)(=O)c4cccc5cccnc45)cc23)C1 3.99%, CCOC(=O)c1ccc(Nc2nnc(C)c3ccccc23)cc1 6.41%, Fc1ccc(C2=Nn3c(nnc3-c3ccco3)SC2)cc1 4.7%
